These results are taken from PubChem BioAssay.

Activity calls are given as the source filed them. Unless noted, the rule behind the calls is not given here.

The test system of assay [1] is Wnt5a (protein binding on small-molecule microarray). The assay is described as follows: Wnt5a binders on small-molecule microarray, primary screen, biophysical, 635/667 nm fluorescence (AID 1142).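 Note: fluorescence read at 667 nm with signal to noise per printed feature.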 The note with it: 635 nm fluorescence, higher = more signal.
Assay [2] is described as follows: cell viability in Huh7 cells, primary screen, cytotoxicity control for HCV replication inhibitor project, CellTiter-Glo luminescence, basal, 48 h (AID 1143).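 Note: Huh7 hepatoma cells carrying a hepatitis C replication reporter with no stimulus; test concentration not given here.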 The note with it: Huh7 HCV replicon, higher = more signal, called active from +8 up or from −8 down.
Assay [3] in a line: P. aeruginosa biofilm formation inhibitors, primary screen, PAO1 strain, BacTiter-Glo luminescence, LB-PBS (AID 1144). The conditions noted are these: 12 h, higher = more signal.
A short description of assay [4]: CREB reporter modulators without forskolin, primary screen, cell-based, PC12, CRE-LacZ reporter, unstimulated (AID 1145). The note with it: no forskolin, luminescence, 4.5 h, higher = more signal, called active from +8 up or from −8 down.
Assay [5] in a line: CREB reporter modulators under forskolin, primary screen, cell-based, PC12, CRE-LacZ reporter, forskolin-stimulated (AID 1146).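 Note: PC12 cells with 6xCRE LacZ reporter stimulated by forskolin 10 µM; beta-galactosidase reporter signal reflecting CREB driven transcription.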 The conditions noted are these: luminescence, 4.5 h, higher = more signal, called active from +8 up or from −8 down.
Assay [6] addresses Streptavidin (Streptomyces avidinii) (UniProt P22629). The assay is described as follows: streptavidin binders on small-molecule microarray, primary screen, artefact control for SMM compound annotation, biophysical, 635/667 nm fluorescence (AID 1147).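 Note: signal reflects streptavidin binding to arrayed compounds as a control protein.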 The note with it: streptavidin binding, higher = more signal.
Assay [7] is described as follows: small-molecule binders of probe aInhba, primary screen, biochemical, small-molecule microarray, 635/667 nm fluorescence (AID 1148).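 Note: score merges 667nm spot fluorescence with signal-to-noise for antibody binding to printed compounds.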 The note with it: higher = more signal.
Assay [8] concerns the target Torsin-1A (Homo sapiens) (UniProt O14656). Put plainly: torsin A binders from cell lysate, primary screen, small-molecule microarray, wild-type, 635/667 nm (AID 1149). The note with it: COS7 hTOR1A-WT lysate, 635 nm fluorescence, higher = more signal.
For assay [9] the target is unchanged. The assay is described as follows: small-molecule binders of mutant TOR1A in lysate, primary screen, cell lysate, small-molecule microarray, COS7 lysate, 635/667 nm fluorescence (AID 1150).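 Note: score pools 667 nm emission and signal to noise measuring lysate protein binding.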 The note with it: COS7 hTOR1A mutant lysate, 635 nm fluorescence, higher = more signal.
Assay [10] deals with Sonic hedgehog protein (Shh). Put plainly: small-molecule binders of Shh protein, primary screen, biochemical, small-molecule microarray, 635/667 nm fluorescence (AID 1151).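 Note: Shh protein binding to compounds spotted on small-molecule microarray slides; score combines spot fluorescence intensity with signal-to-noise across triplicate slides.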 The conditions noted are these: small-molecule microarray binding, 635 nm fluorescence; higher = more signal.
The nature of assay [11]: E. coli DRC41 culture turbidity changes, primary screen, E. coli filamentation inducer project, strain DRC41, OD650, 48 h (AID 1152).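 Note: E. coli MC1000 strain DRC41 lacking acrAB efflux pump and sulA.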 The conditions noted are these: E. coli DRC41 (acrAB sulA), higher = more signal, called active from +8 up or from −8 down.
The nature of assay [12]: small-molecule binders of probe aLefty1, primary screen, biochemical, small-molecule microarray, 635/667 nm fluorescence (AID 1153).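 Note: score merges spot fluorescence with signal-to-noise ratio from the scanned slide images.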 The conditions noted are these: higher = more signal.
The nature of assay [13]: PSAC antagonists in infected red cells, primary screen, cell-based, P. falciparum Indochina, OD700, 1 h (AID 1154). The note with it: P. falciparum Indochina infected RBC osmotic lysis, higher = more signal, called active from +8 up or from −8 down.
Assay [14] in a line: PSAC antagonists in infected red cells, primary screen, cell-based, P. falciparum Indochina, OD700, 2 h (AID 1155).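 Note: lysis reports solute entry through the parasite surface anion channel PSAC; channel blockers reduce lysis of infected cells.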 The note with it: P. falciparum Indochina infected erythrocytes, osmotic lysis OD700; higher = more signal, called active from +8 up or from −8 down.
A short description of assay [15]: osmotic lysis modulators in infected erythrocytes, primary screen, PSAC antagonist project, cell-based, P. falciparum Indochina, OD700, 3 h (AID 1156). The note with it: higher = more signal, called active from +8 up or from −8 down.
The nature of assay [16]: PSAC antagonists in infected red cells, primary screen, cell-based, P. falciparum Indochina, OD700, 18 h (AID 1157). The note with it: P. falciparum Indochina infected erythrocytes, osmotic lysis OD700, 18 h; higher = more signal, called active from +8 up or from −8 down.
Assay [17] in a line: modulators of S6 phosphorylation in cells, primary screen, cell-based, A549, cytoblot, luminescence, serum-stimulated (AID 1158).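 Note: serum-stimulated A549 lung adenocarcinoma cells; signal is phosphorylated S6 detected by cytoblot immunostaining with HRP secondary.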 The note with it: A549 phospho-S6 cytoblot, 5 h, higher = more signal.
Assay [18] deals with NADPH oxidase 2 (Homo sapiens) (UniProt P04839). Put plainly: NOX2-dependent H2O2 signal modulators, primary screen, NOX inhibitor project, cell-based, HEK293-NOX2, PMA-stimulated, Amplex Red fluorescence (AID 1159). Note: test concentration not given here. The note with it: 45 min, higher = more signal, called active from +8 up or from −8 down.
NADPH oxidase 2 (Homo sapiens), sequence (P04839 whole entry, looked up): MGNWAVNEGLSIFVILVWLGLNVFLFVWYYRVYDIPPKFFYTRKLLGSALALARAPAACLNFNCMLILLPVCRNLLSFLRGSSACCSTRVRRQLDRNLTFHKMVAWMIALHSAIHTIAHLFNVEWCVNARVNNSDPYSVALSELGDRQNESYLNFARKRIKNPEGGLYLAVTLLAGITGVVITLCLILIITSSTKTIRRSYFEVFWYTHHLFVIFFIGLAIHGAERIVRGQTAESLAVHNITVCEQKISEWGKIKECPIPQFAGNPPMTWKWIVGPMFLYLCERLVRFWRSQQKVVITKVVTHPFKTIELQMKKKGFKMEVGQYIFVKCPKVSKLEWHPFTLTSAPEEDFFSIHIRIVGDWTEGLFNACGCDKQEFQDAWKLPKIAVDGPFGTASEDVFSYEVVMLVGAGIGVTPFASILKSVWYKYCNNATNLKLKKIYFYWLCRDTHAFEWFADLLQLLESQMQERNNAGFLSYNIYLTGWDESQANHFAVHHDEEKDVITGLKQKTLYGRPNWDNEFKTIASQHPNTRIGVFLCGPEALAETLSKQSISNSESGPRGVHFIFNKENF
Assay [19] addresses NADPH oxidase 4 (Homo sapiens) (UniProt Q9NPH5). Put plainly: NOX4-dependent H2O2 signal modulators, primary screen, NOX inhibitor project, cell-based, HEK293-NOX4, tetracycline-induced, Amplex Red fluorescence (AID 1160). The conditions noted are these: 45 min, higher = more signal, called active from +8 up or from −8 down.
Assay [20] addresses NADPH oxidase 5 (Homo sapiens) (UniProt Q96PH1). Put plainly: NOX5-dependent H2O2 signal modulators, primary screen, NOX inhibitor project, cell-based, HEK293-NOX5, Amplex Red fluorescence (AID 1161). The note with it: HEK293-NOX5, ionomycin, 45 min, higher = more signal.

Streptavidin (Streptomyces avidinii), sequence (P22629 whole entry, looked up): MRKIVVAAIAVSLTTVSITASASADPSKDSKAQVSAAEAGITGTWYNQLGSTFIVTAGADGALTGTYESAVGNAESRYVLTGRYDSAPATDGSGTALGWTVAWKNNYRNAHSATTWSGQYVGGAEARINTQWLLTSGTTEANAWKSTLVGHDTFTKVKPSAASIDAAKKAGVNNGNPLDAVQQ
NADPH oxidase 5 (Homo sapiens), sequence (Q96PH1 whole entry, looked up): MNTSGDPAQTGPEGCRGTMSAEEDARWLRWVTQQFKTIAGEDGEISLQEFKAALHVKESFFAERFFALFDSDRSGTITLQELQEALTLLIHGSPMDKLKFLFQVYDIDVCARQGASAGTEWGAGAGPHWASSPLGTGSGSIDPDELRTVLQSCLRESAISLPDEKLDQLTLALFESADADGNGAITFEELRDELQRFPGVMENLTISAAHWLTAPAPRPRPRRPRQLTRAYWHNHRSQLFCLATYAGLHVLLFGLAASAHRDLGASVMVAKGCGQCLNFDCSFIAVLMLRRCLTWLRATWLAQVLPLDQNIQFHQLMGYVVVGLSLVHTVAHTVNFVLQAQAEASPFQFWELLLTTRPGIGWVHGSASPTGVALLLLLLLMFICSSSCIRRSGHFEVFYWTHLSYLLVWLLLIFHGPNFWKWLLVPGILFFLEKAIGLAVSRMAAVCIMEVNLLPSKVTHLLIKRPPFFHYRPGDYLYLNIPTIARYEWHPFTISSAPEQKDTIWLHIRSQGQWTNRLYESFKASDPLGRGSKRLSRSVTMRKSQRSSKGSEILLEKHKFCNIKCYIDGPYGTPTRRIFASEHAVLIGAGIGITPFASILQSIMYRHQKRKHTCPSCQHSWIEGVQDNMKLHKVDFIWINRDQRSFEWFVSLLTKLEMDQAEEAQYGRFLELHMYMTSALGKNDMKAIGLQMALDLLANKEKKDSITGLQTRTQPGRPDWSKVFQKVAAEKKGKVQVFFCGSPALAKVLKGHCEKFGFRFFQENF
Torsin-1A (Homo sapiens), sequence (O14656 whole entry, looked up): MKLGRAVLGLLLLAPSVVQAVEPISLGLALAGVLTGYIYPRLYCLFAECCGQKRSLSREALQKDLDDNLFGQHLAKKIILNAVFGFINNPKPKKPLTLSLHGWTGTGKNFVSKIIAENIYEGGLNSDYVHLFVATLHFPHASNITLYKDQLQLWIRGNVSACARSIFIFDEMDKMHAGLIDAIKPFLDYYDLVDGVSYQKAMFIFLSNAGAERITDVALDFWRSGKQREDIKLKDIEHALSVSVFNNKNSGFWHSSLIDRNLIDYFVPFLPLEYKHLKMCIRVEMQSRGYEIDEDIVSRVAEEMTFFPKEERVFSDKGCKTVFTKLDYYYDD
NADPH oxidase 4 (Homo sapiens), sequence (Q9NPH5 whole entry, looked up): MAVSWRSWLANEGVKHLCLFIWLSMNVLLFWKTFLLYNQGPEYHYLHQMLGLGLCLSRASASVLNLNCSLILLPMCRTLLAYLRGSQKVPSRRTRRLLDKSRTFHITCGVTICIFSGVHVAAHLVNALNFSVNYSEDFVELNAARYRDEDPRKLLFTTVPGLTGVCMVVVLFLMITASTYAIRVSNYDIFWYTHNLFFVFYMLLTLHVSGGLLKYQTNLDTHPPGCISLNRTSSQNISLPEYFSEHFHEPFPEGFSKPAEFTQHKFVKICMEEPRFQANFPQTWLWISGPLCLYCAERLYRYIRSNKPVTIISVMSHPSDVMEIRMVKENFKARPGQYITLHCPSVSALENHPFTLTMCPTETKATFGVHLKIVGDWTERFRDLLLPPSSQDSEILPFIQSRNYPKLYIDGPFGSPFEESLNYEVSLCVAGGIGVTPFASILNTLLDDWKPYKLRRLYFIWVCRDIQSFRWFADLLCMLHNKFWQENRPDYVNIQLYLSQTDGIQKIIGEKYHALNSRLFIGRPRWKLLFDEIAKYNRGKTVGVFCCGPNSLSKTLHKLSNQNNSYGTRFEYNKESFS

Turning to `C[C@]1(C(=O)O)c2ccccc2C(=O)N(Cc2cc(F)cc(C(F)(F)F)c2)[C@H]1c1ccc(CO)cc1`, the composite z-score is -0.0056 in assay [1]; 0.0949 in [6]; -0.152 in assay [7]; -0.0875 in [8]; 0.154 in [9]; 0.505 in [10]. In addition, in assay [12], the composite z-score is -0.261. In addition, the z-score was -2.56 (inactive) in [2]; -2.17 (inactive) in assay [3]; -0.502 (inactive) in assay [4]; -0.172 (inactive) in [5]; -0.169 (inactive) in [11]; 2.63 (inactive) in assay [13]. For the same molecule, the z-score in assay [14] is -0.0481 (inactive); in assay [15], -0.992 (inactive); in assay [16], -0.927 (inactive); in assay [17], 1.27; in assay [18], 0.477 (inactive); in assay [19], -1.43 (inactive). In [20], this molecule showed a z-score of -2.26.

Turning to `C=CCOC(=O)[C@@H]1[C@H]2C(=O)O[C@H](c3ccccc3)[C@H](c3ccccc3)N2[C@H](c2ccc(OCCOC(=O)[C@H]3C[C@H]4C(=O)N5CCC[C@H]5C(=O)N4[C@H]3c3cccc(OCCO)c3)cc2)[C@@]12C(=O)Nc1ccc(I)cc12`, the composite z-score in [1] is 0.473; in assay [6], 0.502; in [7], -0.0552; in [8], 0.438; in assay [9], 0.618; in assay [10], 1.97. Moreover, the composite z-score in [12] is -0.101. Further, the z-score in assay [2] was 0.0351 (inactive); in [3] it was -0.699 (inactive); in [4], 0.545 (inactive); in assay [5], -0.206 (inactive); in assay [11], -0.565 (inactive); in [13] it was 1.72 (inactive). Also, the z-score in assay [14] is 1.39 (inactive); in [15], -0.341 (inactive); in assay [16], 0.84 (inactive); in assay [17], -0.101; in assay [18], 0.929 (inactive); in [19], 0.788 (inactive). Moreover, the z-score in [20] turned out to be 0.32.

`COCCOC(=O)N1C(=O)[C@@]2(c3cc(C#CCC(C(=O)OC)C(=O)OC)ccc31)[C@H](C(N)=O)[C@H]1C(=O)O[C@H](c3ccccc3)[C@H](c3ccccc3)N1[C@@H]2c1ccc(O)cc1`: the composite z-score in [1] is 0.449; in [6] it was -0.0413; in [7] it was -0.0405; in assay [8], 0.551; in assay [9] it was 0.919; in assay [10], 1.75. In assay [12], this molecule displayed a composite z-score of 0.0406. The z-score was -5.41 (inactive) in assay [2]; -1.01 (inactive) in [3]; -0.168 (inactive) in [4]; -0.339 (inactive) in [5]; -0.247 (inactive) in [11]; 26.5 (active) in assay [13]. Also, the z-score in assay [14] is 12.4 (active); in assay [15] it was 3.28 (inactive); in [16] it was 2.53 (inactive); in assay [17], -0.255; in assay [18], 1.29 (inactive); in assay [19], 0.385 (inactive). Besides, the z-score in assay [20] was determined as 0.73.

Take `C=CC[C@@]1(C(=O)N(C)C)N=C(c2ccc(OCCCO)cc2)O[C@@H]1c1ccccc1CN=[N+]=[N-]`: the composite z-score in assay [1] worked out at 0.615; in assay [6], 1.35; in assay [7], 0.143; in [8], 0.886; in assay [9] it was 1.17; in assay [10], 0.38. In assay [12], this molecule had a composite z-score of 0.0513. In addition, the z-score is -2.89 (inactive) in assay [2]; 1.1 (inactive) in assay [3]; 0.754 (inactive) in assay [4]; -0.357 (inactive) in [5]; 1.34 (inactive) in assay [11]; 23.1 (active) in [13]. For the same molecule, the z-score in [14] is 6.73 (inactive); in [15] it was 1.93 (inactive); in assay [16], 1.26 (inactive); in assay [17], -0.354; in assay [18], 1.85 (inactive); in assay [19] it was 0.736 (inactive). Besides, the z-score in assay [20] was -1.42.

Consider `[N-]=[N+]=NCc1ccccc1[C@@H]1OC(c2ccc(OCCCO)cc2)=N[C@]1(Cc1ccccc1N=[N+]=[N-])C(=O)NCC(O)CO` (stereo not given in full), for which the composite z-score in assay [1] was 0.88; in assay [6], 1.74; in assay [7] it was 0.791; in assay [8], 0.553; in assay [9], 1.65; in [10], -0.771. The composite z-score in assay [12] is 1.31. In addition, the z-score in [2] was -1.49 (inactive); in [3] it was 0.12 (inactive); in [4], 0.47 (inactive); in assay [5] it was -0.806 (inactive); in assay [11], 0.553 (inactive); in assay [13] it was 20.2 (active). In addition, the z-score in [14] is 5.06 (inactive); in [15], 1.09 (inactive); in [16] it was 1.1 (inactive); in assay [17] it was -0.0256; in assay [18] it was -0.868 (inactive); in [19], 0.704 (inactive). This molecule also displayed a z-score in [20] of 1.5.
